# Assay results published in ChEMBL document CHEMBL5308541, “MAIP: An Open-Source Tool to Enrich High-Throughput Screening Output and Identify Novel, Druglike Molecules with Antimalarial Activity” (ACS Med Chem Lett, 2023).
# Among all 4,800 compounds or so, about 410 (8.5%) showed an effect of 50% or more. This excerpt belongs to a sample that is enriched for strong results.
# Test system: Plasmodium falciparum
# Assay: Confirmatory screen in NF54 pLDH assay, in single point, at 2uM, 72h
# Assay type: functional, Erythrocyte
# Settings: timepoint 72 hour
row,Compound,% Inhibition [%]
1,Fc1ccc(N2CC[C@H](CN3CCC(c4c[nH]c5ccccc45)(c4c[nH]c5ccccc45)CC3)C2)cc1,102
2,CN1C2CCC1CC(OC(=O)C1CCC(C(=O)OC3CC4CCC(C3)N4C)(c3ccccc3)c3ccccc31)C2 (stereo unspecified),63
3,CN1CCC(N(C)c2ccccc2CNC[C@@H](O)c2cccc(Cl)c2)CC1,17
4,O[C@@H](CNCc1ccc2c(c1)CCO2)c1ccc(F)c(F)c1,74
5,CC(C)(C)c1ccc(CNC[C@H](O)c2ccc(F)cc2F)cc1,91
6,CN1CCN(c2ccc(C(F)(F)F)cc2NCc2cnc[nH]2)CC1,92
7,COc1ccc(CCNCc2ccc3[nH]cnc3c2)c(Cl)c1,48
8,CCN(C(C)=O)c1nc(CN2CC=C(c3c[nH]c4cc(F)ccc34)CC2)cs1,20
9,CN(C)CC12CNCC1CN(c1ccnc3cc(Cl)ccc13)C2 (stereo unspecified),97
10,Oc1ccc(C2=CCN(Cc3cccc4[nH]ccc34)CC2)cc1,38
11,CCCOc1cncc(-c2ccc3c(c2)CNCC3)c1,8
